APE1 inh: blocks human APE1 abasic DNA cleavage | recombinant APE1, TAMRA/BHQ-2 abasic DNA cleavage fluorescence | 0.35% of 350,000 active | Potency, µM (top dose mostly 65.8 µM), for inactives: top-dose activity change, negative = inhibition, actives largely listed as inhibitors | P27695 | AID 2517;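 also: plate controls were vehicle for no effect and reference inhibitor for full effect; nearly all actives have a fitted effect of over 55% in size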
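APE1 at 0.75 nM final was preincubated with compound 15 min at room temperature, then 50 nM double-stranded THF abasic-site substrate (5'-TAMRA/3'-BHQ-2) was added. Fluorescence (ex 525/em 598 nm) was read kinetically; third-minus-first read gave activity.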
RECQ1 inh: inhibitors of human RECQ1 DNA helicase; P46063; RECQ1 DNA unwinding, red fluorescence kinetic read; Potency, µM (titrated, usually from 57.3 µM), inactives show at the top dose activity, negative = inhibition, actives largely listed as inhibitors; 0.54% of 240,000 active; AID 2549;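 also: plate controls were vehicle for no effect and no enzyme for full effect; nearly all actives have a fitted effect of over 30% in size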
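RECQ1T1 50 nM; forked duplex (20 bp + 30-nt ss tails) 200 nM, ATP 2 mM final; pH 8.0, 2 mM MgCl2, 2.5 ug/ml poly(dI-dC); 15 min compound preincubation; discontinuous kinetic read over 2 h at RT.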
L3MBTL1 inh: L3MBTL1 (human) inhibition. Potency, µM (titrated, usually from 57.1 µM), inactives show top-dose activity, negative = inhibition, hits mostly inhibitors. AlphaScreen L3MBTL1–H3K9me1 peptide binding. 0.66% of 230,000 active; also: nearly all actives have a fitted effect of over 60% in size
Target sequence (Q9Y468 whole entry, looked up): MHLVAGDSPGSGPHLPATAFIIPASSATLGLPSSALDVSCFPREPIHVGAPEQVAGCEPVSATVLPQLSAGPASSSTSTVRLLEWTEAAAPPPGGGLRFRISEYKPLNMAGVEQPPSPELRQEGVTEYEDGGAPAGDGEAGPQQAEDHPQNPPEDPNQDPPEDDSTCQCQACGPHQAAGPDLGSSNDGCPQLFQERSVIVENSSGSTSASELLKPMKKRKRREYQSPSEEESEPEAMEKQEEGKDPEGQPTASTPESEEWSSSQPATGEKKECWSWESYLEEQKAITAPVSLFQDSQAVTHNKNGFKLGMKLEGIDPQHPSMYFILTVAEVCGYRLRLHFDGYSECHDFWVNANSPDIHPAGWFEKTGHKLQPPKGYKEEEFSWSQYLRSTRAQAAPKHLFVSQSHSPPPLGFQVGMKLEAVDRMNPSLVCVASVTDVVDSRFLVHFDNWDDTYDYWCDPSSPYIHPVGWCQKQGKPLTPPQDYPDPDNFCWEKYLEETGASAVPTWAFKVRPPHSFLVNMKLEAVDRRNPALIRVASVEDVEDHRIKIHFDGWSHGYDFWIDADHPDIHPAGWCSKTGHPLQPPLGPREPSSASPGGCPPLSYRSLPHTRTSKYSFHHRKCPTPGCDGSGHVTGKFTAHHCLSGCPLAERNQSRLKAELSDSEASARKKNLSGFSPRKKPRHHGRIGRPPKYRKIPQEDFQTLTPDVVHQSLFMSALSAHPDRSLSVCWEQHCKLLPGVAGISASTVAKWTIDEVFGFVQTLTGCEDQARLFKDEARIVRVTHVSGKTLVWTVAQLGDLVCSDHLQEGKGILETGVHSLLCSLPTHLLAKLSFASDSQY
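Read-out is AlphaScreen signal from streptavidin donor and nickel chelate acceptor beads (10 ug/mL final each) bridging L3MBTL1 (50 nM) and biotinylated K9-monomethylated H3(1-15) peptide (75 nM), after 30 min compound exposure at room temperature.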
JMJD2E inh: inhibitors of human JMJD2E histone demethylase | B2RXH2 | JMJD2E catalytic domain, FDH-coupled NADH fluorescence (FDH is formaldehyde dehydrogenase) | Potency, µM (titrated, usually from 57.1 µM), for inactives: top-dose activity change, negative = inhibition, usual class: inhibitors | 1.6% of 230,000 active; active = well fitted inhibition curve with a large enough effect, not every such curve was filed as active; inconclusive = small, poorly fitted or top-dose-only effect, or another doubt; inactive = no such curve, though single readings can be large or run the other way;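 also: 0% = wells with enzyme and -100% = buffer wells without enzyme; nearly all actives have a fitted effect of over 50% in size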
BLM helicase inh: blocks DNA unwinding by human BLM helicase. recombinant BLM DNA unwinding, fluorescence dequenching. P54132. 0.2% of 350,000 active. Potency, µM (series often up to 56.1 µM), for the others: at the highest dose activity change, negative = inhibition, actives largely listed as inhibitors. AID 2528;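 also: plate controls were vehicle for no effect and no enzyme for full effect; nearly all actives have a fitted effect of over 35% in size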
GoLoco inh red: RGS12 GoLoco-Gai1 interaction inhibition. P63096. Gai1:RGS12 GoLoco peptide FP, rhodamine, 10 min. Potency, µM (series often up to 61.6 µM), without a hit: top-dose activity, negative = inhibition, usual class: inhibitors. 0.44% of 230,000 active. AID 880; active = well fitted inhibition curve with a large enough effect, not every such curve was filed as active; inactive = no such curve, though single readings can be large or run the other way; also: nearly all actives have a fitted effect of over 30% in size
An asterisk follows results filed as active; ! = a repeat was not active; [ ] = another dose, or the depositor's remark. Many of the other results were omitted from the sample, so hits are more common in it than they were. Unless noted, calls follow the shape of the dose curve; as a rule, active = well fitted curve in the direction sought with a large enough effect; inconclusive = small, poorly fitted or top-dose-only effect, or another doubt; inactive = no such curve, though single readings can be large; an effect the other way counts as inactive or inconclusive. Unless noted, % is scaled to controls: 0 for no effect and ±100 for the full control effect; potency is read from the fitted curve at half-maximal effect.

`N#CC(C#N)=Cc1ccc(OC(=O)c2ccccn2)cc1` gave APE1 inh -1%, RECQ1 inh -2%, L3MBTL1 inh 25µM*, JMJD2E inh 18µM*, BLM helicase inh -3% and GoLoco inh red 98%.
For COC(=O)CCCC[C@H]1SC[C@H]2NC(=O)N[C@]21O the results were APE1 inh -4%, RECQ1 inh -4%, L3MBTL1 inh 2.2µM*, JMJD2E inh -5%, BLM helicase inh -2% and GoLoco inh red -6%.
For N#C/C(=C\c1ccc(O)c(O)c1)C(=O)OCCc1cccs1 the results were APE1 inh -9%, RECQ1 inh 28µM*, JMJD2E inh 22µM*, BLM helicase inh -30% and GoLoco inh red 0%.
O=C(Nc1ccc(Cl)cc1)c1ccc(-n2cnnc2)cc1 was read as BLM helicase inh 3%.
Screening COc1ccc(CC(N)C(=O)N[C@H]2[C@@H](O)[C@H](n3cnc4c(N(C)C)ncnc43)O[C@@H]2CO)cc1 (stereo partly drawn) returned APE1 inh 7%, RECQ1 inh -1%, BLM helicase inh 7% and GoLoco inh red -2%.
`CC1(C)Cc2c(C#N)c(N3CCN(C(=O)c4ccccc4)CC3)nc(-c3ccco3)c2CS1` gave APE1 inh 3%, RECQ1 inh -1%, L3MBTL1 inh inconclusive, JMJD2E inh 5%, BLM helicase inh 28µM* and GoLoco inh red 0%.
For O=C(/C=C/c1ccccc1Cl)c1ccccc(=O)c1O the results were APE1 inh 4%, RECQ1 inh -22%, L3MBTL1 inh -3%, JMJD2E inh 14µM*, BLM helicase inh -19% and GoLoco inh red 17%.
`COc1cccc(N2CCN(c3ncnc4onc(-c5ccc(Cl)cc5)c34)CC2)c1` gave BLM helicase inh -4%.
For Cc1ccc(N(CC(=O)NCCSc2ccccc2)S(=O)(=O)c2ccc(F)cc2)cc1 the results were BLM helicase inh -9%.
Screening N#C/C(=C\c1c[nH]c2ccccc12)C(=O)c1ccc(O)c(O)c1 returned APE1 inh inconclusive, RECQ1 inh 11µM*, JMJD2E inh 2.2µM* and GoLoco inh red -7%.
CN1/C(=C\C=C2/SC(=S)NC2=O)C(C)(C)c2ccccc21 was read as APE1 inh 25µM*, RECQ1 inh 32µM*, L3MBTL1 inh -29%, JMJD2E inh 0%, BLM helicase inh inconclusive and GoLoco inh red -49%.
COc1ccc(-c2nc(-c3ccccc3)c(NC(C)C)o2)cc1 was read as APE1 inh 1%, RECQ1 inh -5%, JMJD2E inh -6%, BLM helicase inh 1% and GoLoco inh red 3%.
CCS(=O)(=O)c1ccc(OC)c(N=Nc2ccc(O)c3ncccc23)c1 was read as APE1 inh 7%, RECQ1 inh -17%, JMJD2E inh 18µM*, BLM helicase inh -11% and GoLoco inh red -25%.
Screening CC(C)(C)n1ncc2c(=O)n(Cc3cccc(F)c3)cnc21 returned APE1 inh 1%.
Screening CCN(CC(=O)Nc1c(C(=O)OC)[nH]c2ccccc12)c1ccc2c(c1)OCO2 returned APE1 inh -1%, RECQ1 inh 0%, L3MBTL1 inh 25µM*, JMJD2E inh -16%, BLM helicase inh 6% and GoLoco inh red 2%.
`O=C(O)C1C2CCC(O2)C1C(=O)Nc1ccc(O)cc1` (stereo not drawn) gave APE1 inh 1%, RECQ1 inh inactive, L3MBTL1 inh -11%, JMJD2E inh 1%, BLM helicase inh inconclusive and GoLoco inh red 16µM*.
Screening COc1ccc(Cn2c3nc4ccccc4nc3c3c(=O)n(Cc4ccco4)c(C)nc32)cc1 returned APE1 inh inconclusive, RECQ1 inh 3.5µM*, JMJD2E inh inconclusive, BLM helicase inh inconclusive and GoLoco inh red 45%.
Screening Cc1ccn(CC(=O)N/N=C/c2cc([N+](=O)[O-])ccc2O)n1 returned APE1 inh 20%, RECQ1 inh 3%, L3MBTL1 inh inconclusive, JMJD2E inh 13µM*, BLM helicase inh -12% and GoLoco inh red 4%.
`COc1ccccc1NS(=O)(=O)c1cc(NC(=O)c2cccs2)ccc1N1CCCCC1` gave APE1 inh -10%, RECQ1 inh -10%, L3MBTL1 inh -9%, JMJD2E inh 25µM*, BLM helicase inh -13% and GoLoco inh red 16%.
Cc1ccc(C)c(N=Nc2ccc(O)c3ncccc23)c1 was read as APE1 inh 1%, RECQ1 inh -18%, JMJD2E inh inconclusive, BLM helicase inh -16% and GoLoco inh red -1%.
For CCOc1ccc(CN2C(=O)c3ccccc3Sc3ccc(C(=O)N4CCN(C)CC4)cc32)cc1 the results were BLM helicase inh -2%.
For NC(=NCc1ccc2c(c1)OCO2)NC(=O)c1ccccc1 the results were APE1 inh -11%, RECQ1 inh 17%, L3MBTL1 inh inconclusive, JMJD2E inh 4.5µM*, BLM helicase inh -13% and GoLoco inh red 15%.
`Cc1cc[n+](-c2[nH]c(=O)sc2/C=N/N=C(\[O-])c2ccncc2)cc1C` gave APE1 inh -38% and BLM helicase inh -10%.
`COc1ccc2c(c1)-c1c(sn(-c3ccc(OC)c(OC)c3)c1=S)C(C)(C)N2` gave APE1 inh -9%, RECQ1 inh -8%, L3MBTL1 inh inconclusive, JMJD2E inh 1%, BLM helicase inh -14% and GoLoco inh red -1%.
O=C(CCCN1C(=O)/C(=C\c2ccco2)SC1=S)Nc1ccc2ccccc2c1 was read as APE1 inh -11%, RECQ1 inh -19%, L3MBTL1 inh -13%, JMJD2E inh -3%, BLM helicase inh -25% and GoLoco inh red 46%.
O=C(Nc1ccc(Br)cc1)Nc1nc2c(s1)CCCCCC2 was read as BLM helicase inh 0%.
Screening CCn1c(C)cc(/C=C2\SC(=O)N(CC(=O)Nc3ccc(C)c(C)c3)C2=O)c1C returned APE1 inh -1%, RECQ1 inh -1%, L3MBTL1 inh 0%, JMJD2E inh -6%, BLM helicase inh -5% and GoLoco inh red -3%.
O=c1[nH]cnc2nc(-c3ccccc3)c(-c3ccccc3)nc12 was read as APE1 inh 6%, RECQ1 inh inactive, L3MBTL1 inh 2%, JMJD2E inh 3.2µM*, BLM helicase inh 1% and GoLoco inh red 8%.

High-throughput results: PubChem BioAssay, National Center for Advancing Translational Sciences (NCATS)
